Test results taken from the supplement of paper PMC3545927.
This is one part of the list. How many sequences the whole screen found active is unknown.

Target: furin, P09958
Assay: furin cleavage Z-score vs untreated control; higher = more cleavage, active = 3.5 or more, inactive = 1 or less, 8 variable residues between constant flanks
Method in brief: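 Reactions of 0.01 ml ran for 7.5, 15 or 30 min in 50 mM HEPES pH 7.5 with CaCl2 and NaCl, at 1:10 enzyme:substrate. In them, purified furin acted on bead-held 8-mer peptides fused to a cDNA oligonucleotide. The cleavage Z-score was obtained by lowess-adjusting log sequencing counts of released DNA against furin-free reactions and scaling by median absolute deviation.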

Chain of furin, P09958 (P09958 whole entry): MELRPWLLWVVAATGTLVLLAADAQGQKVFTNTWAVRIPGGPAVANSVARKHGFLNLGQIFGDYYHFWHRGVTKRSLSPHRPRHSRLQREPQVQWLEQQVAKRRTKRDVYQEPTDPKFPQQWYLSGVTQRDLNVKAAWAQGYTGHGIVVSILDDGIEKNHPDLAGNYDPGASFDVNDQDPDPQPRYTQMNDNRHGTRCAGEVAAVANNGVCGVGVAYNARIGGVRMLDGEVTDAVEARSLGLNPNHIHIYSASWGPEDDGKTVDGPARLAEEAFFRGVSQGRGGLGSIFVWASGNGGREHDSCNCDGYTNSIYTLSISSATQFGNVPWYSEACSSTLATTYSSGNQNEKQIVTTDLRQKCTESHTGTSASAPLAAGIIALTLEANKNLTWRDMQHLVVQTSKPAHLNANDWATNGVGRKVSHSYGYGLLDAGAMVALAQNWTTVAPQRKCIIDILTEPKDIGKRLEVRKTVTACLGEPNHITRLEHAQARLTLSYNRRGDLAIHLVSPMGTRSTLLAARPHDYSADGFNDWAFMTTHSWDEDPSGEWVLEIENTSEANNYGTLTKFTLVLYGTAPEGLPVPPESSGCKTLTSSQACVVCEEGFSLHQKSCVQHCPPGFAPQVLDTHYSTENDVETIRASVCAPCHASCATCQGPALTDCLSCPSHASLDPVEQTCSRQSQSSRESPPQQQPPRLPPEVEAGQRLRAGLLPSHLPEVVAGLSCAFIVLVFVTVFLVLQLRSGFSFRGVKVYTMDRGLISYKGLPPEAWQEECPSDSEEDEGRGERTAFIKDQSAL

| Sequence | furin cleavage Z-score (7.5 min) | furin cleavage Z-score (15 min) | furin cleavage Z-score (30 min) |
| --- | --- | --- | --- |
| CAVPCVREGNAGNASASA [HC274] | -0.737 (inactive) | -0.519 (inactive) | -1.84 (inactive) |
| CARLARTCGRAGNASASA [FS-2985] | -1.25 (inactive) | 0.197 (inactive) | -0.432 (inactive) |
| CAGVNYATGNAGNASASA [HC241] | 1.48 | 0.396 (inactive) | -0.36 (inactive) |
| CARLPRATGNAGNASASA [FS-2571] | 5 (active) | 5.67 (active) | 4.58 (active) |
| CAWREVPCHRAGNASASA [HC2428] | 0.368 (inactive) | 0.114 (inactive) | 0.301 (inactive) |
| CARLRRMNGNAGNASASA [FS-2994] | -0.28 (inactive) | -1.18 (inactive) | -0.557 (inactive) |
| CARLPRDCTRAGNASASA [FS-1742] | 5.34 (active) | 4.96 (active) | 5.25 (active) |
| CAVVCCCMSYAGNASASA [HC114] | -0.592 (inactive) | -1.78 (inactive) | -0.879 (inactive) |
| CAENLPYLVAAGNASASA [HC951] | 0.645 (inactive) | -0.626 (inactive) | -0.719 (inactive) |
| CARKRRGYSEAGNASASA [FS-2566] | 2.94 | 5.38 (active) | 4.72 (active) |
| CARKRRAAIPAGNASASA [FS-2970] | 8.75 (active) | 10.1 (active) | 9.65 (active) |
| CARKRRMQEEAGNASASA [FS-2349] | 1.31 | 4.08 (active) | 2.78 |
| CARKRKKKEEAGNASASA [FS-2697] | 0.247 (inactive) | -0.542 (inactive) | 0.0983 (inactive) |
| CARKRRHHKEAGNASASA [FS-2699] | 2.57 | 3.84 (active) | 4.3 (active) |
| CARKNRSRIPAGNASASA [FS-1732] | 0.169 (inactive) | -0.807 (inactive) | 1.17 |
| CAITTGSPITAGNASASA [HC803] | -2.76 (inactive) | 0.166 (inactive) | -2.04 (inactive) |
| CAHGVRVLEDAGNASASA [HC237] | -1.85 (inactive) | 0.0719 (inactive) | -1.67 (inactive) |
| CATLPCSGSWAGNASASA [HC1845] | -0.596 (inactive) | -0.261 (inactive) | -1.28 (inactive) |
| CAAFASRGNHAGNASASA [HC1121] | -0.112 (inactive) | -1.64 (inactive) | -2.06 (inactive) |
| CARKRRHAKPAGNASASA [FS-1906] | 10.5 (active) | 11.1 (active) | 8.48 (active) |
| CARGNHVSPTAGNASASA [HC1123] | 1.1 | 1.54 | 0.545 (inactive) |
| CAEVPCHRPKAGNASASA [HC2414] | -1.63 (inactive) | 0.536 (inactive) | -0.415 (inactive) |
| CAVVCCSMQYAGNASASA [HC2082] | 1.92 | 0.703 (inactive) | 0.648 (inactive) |
| CAGGAYDIIIAGNASASA [HC814] | -2.09 (inactive) | -0.697 (inactive) | -1.96 (inactive) |
| CAGAGAGAGAAGNASASA [NE4] | -0.934 (inactive) | -0.739 (inactive) | -0.847 (inactive) |
| CAGERRRRRAAGNASASA [FS-996] | 8.97 (active) | 8.15 (active) | 6.93 (active) |
| CAPAPPRRRAAGNASASA [FS-1041] | -0.128 (inactive) | 0.595 (inactive) | -0.381 (inactive) |
| CAGERGFFYTAGNASASA [EK5] | -1.92 (inactive) | -1.21 (inactive) | -0.932 (inactive) |
| CAGAQRRRRAAGNASASA [FS-1524] | 6.18 (active) | 4.18 (active) | 4.18 (active) |
| CAHHQRRRRAAGNASASA [FS-907] | 7.96 (active) | 6.66 (active) | 6.29 (active) |
